Screening results as filed in PubChem BioAssay.
This is a sample that favours compounds with a hit; in the whole collection about 22% have one here.
Pf growth 48h: P. falciparum growth inhibition at 48 hours (one generation); P. falciparum luciferase growth in erythrocytes, 48 h; Potency, µM (top dose mostly 28.7 µM), hits mostly inhibitors; 310,000 tested, 5.9% active
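Erythrocytes infected with P. falciparum carrying an integrated firefly luciferase reporter (2% hematocrit, 0.1% parasitemia final) were exposed to compounds in RPMI 1640 with 0.5% Albumax at 37 C, 5% CO2. Growth inhibition was scored as reduced luminescence.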
LmPK inhibitor: blocks Leishmania mexicana pyruvate kinase activity; purified LmPK, Kinase-Glo ATP luminescence, 1 h; 290,000 tested, 0.37% active; Q27686; Potency, µM (doses to about 57.5 µM), actives largely listed as inhibitors
Target sequence (Q27686 whole entry, looked up): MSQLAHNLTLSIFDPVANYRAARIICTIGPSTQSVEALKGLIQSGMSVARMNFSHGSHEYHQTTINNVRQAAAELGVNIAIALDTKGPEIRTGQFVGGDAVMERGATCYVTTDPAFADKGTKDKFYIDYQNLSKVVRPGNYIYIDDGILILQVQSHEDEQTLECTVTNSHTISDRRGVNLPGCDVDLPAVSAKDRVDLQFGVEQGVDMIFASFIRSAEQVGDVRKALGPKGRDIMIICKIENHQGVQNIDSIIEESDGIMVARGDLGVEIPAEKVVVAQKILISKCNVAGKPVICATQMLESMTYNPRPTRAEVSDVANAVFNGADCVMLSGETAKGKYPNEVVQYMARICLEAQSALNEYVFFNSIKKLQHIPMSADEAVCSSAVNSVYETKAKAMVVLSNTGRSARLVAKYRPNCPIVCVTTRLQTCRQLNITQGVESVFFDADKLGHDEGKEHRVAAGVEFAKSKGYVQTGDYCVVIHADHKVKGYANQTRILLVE
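Pyruvate kinase activity monitored as ATP production (luciferase luminescence). Conditions: 0.1 nM enzyme, 0.5 mM PEP, 0.1 mM ADP, 1 h, RT; normalized against uninhibited and no-enzyme wells.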
Shiga inhibitor: blocks Shiga toxin action in Vero cells. Vero cells, Shiga toxin protein synthesis inhibition reporter. inhibition, % at 38.7 µM. 290,000 tested, 9.2% active. AID 2315; in the data active = inhibition mostly above about 28%, no sharp cut-off; inactive = mostly below about 43%
Pf growth 96h: inhibits malaria parasite growth, 96 h; P. falciparum luciferase reporter growth, 96 h; Potency, µM (series often up to 28.7 µM), hits mostly inhibitors; 320,000 tested, 6.9% active
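Plates of compound plus infected erythrocytes (2% hematocrit, 0.05% parasitemia final) incubate 96 hours, 37 C, 5% CO2. Detection reagent added; reduced luminescence from the parasites' luciferase reporter flags inhibition.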
Cycloheximide cs: counter-screen for Shiga toxin inhibitors: cycloheximide protein synthesis inhibition | cell reporter, cycloheximide protein synthesis inhibition counterscreen | max response, % | 300,000 tested, 12% active | AID 2314; in the data active = max response mostly above about 13%, no sharp cut-off; inactive = mostly below about 14%; note: read at 38.3 µM for the half of the compounds with a filed dose
Of the large screens only hits and unclear results are named; the others gave an inactive call. Unless noted, calls come from the whole dose curve; as a rule, active = well fitted inhibition curve with a large enough effect; inconclusive = small, poorly fitted or top-dose-only effect, or another doubt; inactive = no such curve, though single readings can be large or run the other way.

CC1(C)CC(NC(=O)c2ccc(Br)o2)CC(C)(C)N1	none
COCCn1c(SCC(=O)Nc2ccccc2F)nnc1-c1ccoc1C	none
CCc1ccc(-c2cc(C)no2)cc1S(=O)(=O)N1CCN(c2cc(C)ccc2C)CC1	Pf growth 48h 13µM
Cc1onc(-c2c(F)cccc2Cl)c1C(=O)Nc1nnc(C(F)(F)F)s1	Pf growth 96h 10µM
CC(CCc1ccccc1)NC(=O)C1CCN(S(=O)(=O)c2ccc(F)cc2)CC1 (configuration not stated)	Pf growth 96h inconclusive
CCCCCCNCc1c(F)cccc1Cl	none
CCOC(=O)Cn1c(=O)oc2cc(S(=O)(=O)N(C)c3cccc(C)c3)ccc21	none
Cc1noc(C)c1CSCC(=O)Nc1cc(C(F)(F)F)ccc1N1CCCCC1	Pf growth 48h 4.7µM, Pf growth 96h inconclusive (no result: LmPK inhibitor, Shiga inhibitor, Cycloheximide cs)
Cc1nc2ccccn2c1C(=O)CSc1ccccc1	Shiga inhibitor 38, Pf growth 96h inconclusive, Cycloheximide cs 31
Cc1cc(C)c2sc(NNC(=O)c3ccc(S(=O)(=O)N4CCc5ccccc5C4)cc3)nc2c1	Pf growth 48h inconclusive, Pf growth 96h 12µM
COCCNC(=O)c1cc2cc(Cl)cc(Cl)c2oc1=O	none
Cc1ccc(N(CC(=O)N2CCN(Cc3ccccc3)CC2)S(C)(=O)=O)cc1C	Pf growth 96h inconclusive
CCN(CC)c1ccc(NC(=O)CN2CCN(CC(=O)Nc3ccccc3F)CC2)cc1	Pf growth 48h 12µM
Cc1cc(NC(=O)C(C)SCC(=O)Nc2cc(C(F)(F)F)ccc2N2CCCCC2)no1 (configuration not stated)	Pf growth 48h inconclusive, Pf growth 96h 12µM (no result: LmPK inhibitor, Shiga inhibitor, Cycloheximide cs)
CC(C)C(NC(=O)OCc1ccccc1)C(=O)OCC(=O)N1CCCCC1 (configuration not stated)	Shiga inhibitor 69, Cycloheximide cs 44
C=CCN1C(=O)/C(=C2/Sc3ccc(OC)cc3N2C)SC1=Nc1cccc(O)c1	none
COc1ccccc1C(=O)O/N=C1/CCCc2c1ccc(OC)c2[N+](=O)[O-]	none
Cc1ccc([N+](=O)[O-])cc1S(=O)(=O)N1CCN(C)CC1	none
O=C(NCc1ccco1)c1ccc2c(c1)C(=O)c1ccccc1-2	Shiga inhibitor 67, Cycloheximide cs 19 (no result: Pf growth 96h)
CCc1ccccc1NC(=S)N(CCN1CCCCC1)Cc1ccco1	Pf growth 48h inconclusive
COCC(C)NCc1ccc(OC)c(Br)c1 (configuration not stated)	Pf growth 96h 11.7µM
CCN(CC)CCNC(=O)c1ccc(NC(=O)c2ccc3c(c2)CCC3)cc1	Pf growth 48h 5.2µM, Pf growth 96h 3.7µM
COc1cc(OC)cc(C(=O)NNC(=S)NC2CC2)c1	none
O=C(NNC(=O)c1cccs1)c1ccc(Br)cc1	Cycloheximide cs 18
CC(C)(C)c1ccc(OCCNCc2ccccc2)cc1	none (no result: Shiga inhibitor)
O=C(c1cccc(-c2ccccc2)c1)N1CC[C@@H](N2CCC(O)CC2)[C@H](O)C1	Pf growth 48h inconclusive
C/C(=N\Nc1ccc(C(F)(F)F)cn1)c1ccc(S(=O)(=O)NCc2ccco2)cc1	Shiga inhibitor 121, Cycloheximide cs 72
Cc1cccc(N(CC(=O)NCCSc2ccccn2)S(=O)(=O)c2ccccc2)c1	Pf growth 48h inconclusive, Pf growth 96h inconclusive
COc1ccccc1N1CCN(C(=O)C2c3ccccc3Oc3ccccc32)CC1	Pf growth 48h inconclusive, Pf growth 96h inconclusive
Cc1ccc(S(=O)(=O)N2CCCC2CNC(=O)c2ccc(F)c(F)c2)cc1 (configuration not stated)	Pf growth 48h 10µM, Pf growth 96h inconclusive (no result: LmPK inhibitor, Shiga inhibitor, Cycloheximide cs)
O=C(CN1CCCC1)Nc1ccc2c(c1)CCC2	Shiga inhibitor 35, Cycloheximide cs 23
CCOc1ccccc1NC(=O)c1nc(-c2ccccc2)oc1C	Pf growth 96h inconclusive
O=C(CSc1n[nH]c(=O)n1C1CC1)NCc1ccccc1	Pf growth 48h inconclusive
CCCCNC(=O)c1cn(CC)c2ccc(S(=O)(=O)N3CCCCCC3)cc2c1=O	Pf growth 48h inconclusive
COc1ccc(OC)c(NCc2nnc(-c3ccccc3)o2)c1	none
COc1ccc2[nH]c3c(NCc4ccco4)ncnc3c2c1	Pf growth 48h inconclusive, Shiga inhibitor 97, Cycloheximide cs 36
CCCC(=O)Nc1cc(C)c(NC(=O)c2ccco2)cn1	none (no result: Shiga inhibitor)
O=C(C1CCC1)N1CCN(c2ccc(Cl)cc2)CC1	Pf growth 96h 7.4µM, Cycloheximide cs 12
C=CCNc1nc(N)c(C(=O)Nc2cc(C)on2)s1	Shiga inhibitor 38, Cycloheximide cs 19 (no result: Pf growth 96h)
CCC(=O)Nc1cc2nn(-c3ccc(C)cc3)nc2cc1C	Shiga inhibitor 109, Pf growth 96h inconclusive, Cycloheximide cs 44
O=C(c1ccc(CS(=O)c2ccccc2Cl)o1)N1CCN(c2ccccn2)CC1 (configuration not stated)	Pf growth 96h inconclusive
COC(=O)C1=C(c2ccccc2OCc2ccccc2)C[C@@H]2CC[C@H]1N2C(=O)NCCOc1ccccc1Cl	Pf growth 48h 5.2µM, Pf growth 96h inconclusive (no result: LmPK inhibitor, Shiga inhibitor, Cycloheximide cs)
O=C(Nc1ccc2c(c1)CCC2)c1ccccc1F	LmPK inhibitor inconclusive, Shiga inhibitor 97, Cycloheximide cs 63
COc1cccc(C(=O)NCc2ccco2)c1	Pf growth 96h 10µM
O=C(NCc1ccccn1)c1ccc(Cl)c(S(=O)(=O)NCc2ccccc2)c1	Pf growth 48h inconclusive (no result: LmPK inhibitor, Shiga inhibitor, Cycloheximide cs)
Cc1ncsc1CCC(=O)N1CCCC(C(=O)c2ccc3c(c2)OCO3)C1 (configuration not stated)	Cycloheximide cs 22.7
CCCOC(=O)c1ccc(NC(=O)c2c(Cl)ccc(Cl)c2OC)cc1	none
c1ccc2nc3ccccc3nc2c1	none
CC(C)OCCCNC1=C(Cl)C(=O)c2ccccc2C1=O	Pf growth 48h 2.9µM, Shiga inhibitor 66, Pf growth 96h 4.1µM, Cycloheximide cs 49
CCn1nc(C(=O)Nc2ccc(C)c(C)c2)c(Cl)c1Cl	none
Oc1ccc(/C=N/N2CCN(C3c4ccccc4-c4ccccc43)CC2)cc1O	Pf growth 48h inconclusive, Pf growth 96h inconclusive
COCCCNc1ncnc2c1[nH]c1ccccc12	none
COc1ccc(-n2c(COc3cccc4ccccc34)nnc2SCC(=O)NCc2ccco2)cc1	Pf growth 48h 2.9µM, Cycloheximide cs 25
COc1ccc2cc(C(=O)C3CCCN(C(=O)CCc4ccccn4)C3)ccc2c1 (configuration not stated)	Pf growth 48h inconclusive, Shiga inhibitor 31.3, Cycloheximide cs 23.7
COC(CNC(=O)CN1CCN(Cc2ccccc2F)C1=O)OC	Pf growth 48h inconclusive, Pf growth 96h inconclusive
Nc1c(C(=O)N2CCCCCC2)oc2ccccc12	Cycloheximide cs 21
Cc1ccc(-n2[nH]c(C)c(/C=N/NC(=O)c3ccc(O)cc3O)c2=O)cc1	Pf growth 48h inconclusive, Shiga inhibitor 73, Pf growth 96h inconclusive, Cycloheximide cs 25
COc1ccccc1CNC(=O)CCS(=O)(=O)c1ccc(Cl)cc1	none (no result: LmPK inhibitor, Shiga inhibitor, Cycloheximide cs)
CC1C/C(=N/O)C(C)CN1 (configuration not stated)	none (no result: Pf growth 48h)
Cc1cc(OCC(=O)N(C)Cc2ccccc2)ccc1Br	Shiga inhibitor 56, Pf growth 96h inconclusive, Cycloheximide cs 34
